PubChem BioAssay (NCI)
This is part of a sample that, as a whole, favours compounds with a hit. Of some 79,000 tested, about 15% had one in any assay. Values without a mark were called inactive. The source made the active and inactive calls. Rule as the data show it: active = growth inhibition above about 70%; inactive = the rest.

Assay: NCI Yeast Anticancer Drug Screen. Data for the CLN2oe strain (AID 163);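 also: 0% = growth of vehicle-only control cultures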
Conditions: S. cerevisiae CLN2oe strain, hits give high values
Method: Growth inhibition of yeast strains with defined genetic alterations is measured as a screen for potential anti-cancer activity. Selected strains with alterations in DNA damage repair or cell cycle control were exposed to compounds and growth inhibition was measured relative to vehicle treated controls. The strain used in this assay is CLN2oe

Row | SMILES | growth inhibition (at 1.2 µM) [%] | growth inhibition (at 3.7 µM) [%] | growth inhibition (at 11.0 µM) [%] | growth inhibition (at 33.0 µM) [%] | growth inhibition (at 100.0 µM)
1 | C/C=C/[P+](c1ccccc1)(c1ccccc1)c1ccccc1 | 16 | 13 | 29 | 30 | 78% (active)
2 | COc1cc([C@@H]2c3cc4c(cc3[C@@H](OC3OC5COC(C)OC5C(O)C3O)[C@H]3COC(=O)[C@H]23)OCO4)cc(OC)c1O (stereo not given in full) | -2 | -6 | -4 | -4 | -6%
3 | Nc1ccc2c(c1)sc1ccccc12 | -2 | -5 | -3 | -5 | 95% (active)
4 | CC1C(C#N)(C#N)C(C#N)=C(N)C1(Cl)[N+](=O)[O-] (stereo not given) | 19 | 39 | 48 | 53 | 88% (active)
5 | N#CSC1CCCCNC1=O (stereo not given) | -4 | -4 | 21 | 44 | 96% (active)
6 | O=C(CCc1ccccc1)ON1C(=S)C(c2ccccc2)(c2ccccc2)N=C1Sc1ccccc1 | 4 | -8 | -4 | 19 | 57%
7 | CN(C)CCN1C(=O)c2cccc3cc([N+](=O)[O-])cc(c23)C1=O | 18 | 28 | 41 | 36 | 69%
8 | CCCCCCCCCCCc1nc(N)n[nH]1 | -3 | -6 | -13 | 16 | 82% (active)
